# “And” between values parts separate entries of the source, which are not always exact repeats. Equal entries are not always repeated. In all, about 350,000 compounds went through this assay and about 600 (0.17%) were called active. What follows is part of a selection rich in actives, with near analogues and random picks from the rest. A number with no mark means an inactive call.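 The calls were made as follows: active = every replicate shows inhibition of at least 40%; inconclusive = mean inhibition at least 40% but some replicate below; inactive = the rest.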
# Experiment: compounds lowering acetylated PGC1a in cells – cell-based, U2OS, AlphaScreen, inhibitor mode, primary screen (AID 651687);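 also: 0% = neutral control wells and 100% = positive control wells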
# Conditions: U2OS PGC1a acetylation, AlphaScreen anti-acetyl-lysine; at 15.6 µM; hits give high values; with virally co-expressed GCN5 acetyltransferase
row,Structure (SMILES),inhibition
1,Cc1ccc(C)n1NC(=O)c1ccc([N+](=O)[O-])cc1,2.46%
2,Cc1noc(C)c1NC(=O)N(C)C[C@H]1OCCCC[C@H](C)Oc2ccc(NC(=O)Cc3ccccc3)cc2C(=O)N([C@H](C)CO)C[C@@H]1C,0.037%
3,COc1ccc(N2CCC(N3CCN(C)C(CCO)C3)CC2)cc1 (centres undefined),0.824%
4,O=C(CSC(=S)N1CCOCC1)c1ccccc1,-7.05%
5,COc1ccc(NC(=O)/C(Cl)=C(/Cl)S(=O)Cc2ccc(C)cc2)cn1 (centres undefined),69.3% (active)
6,Cc1ccc(S(=O)(=O)Nc2ccc3c(c2)C(=O)N([C@@H](C)CO)C[C@H](C)[C@@H](CN(C)Cc2ccc4c(c2)OCO4)O3)cc1,1.59%
7,CN(C)CC(=O)Nc1ccc2c(c1)[C@H]1C[C@H](CC(=O)NCc3ccc4c(c3)OCO4)O[C@@H](CO)[C@H]1O2,-4.35%
8,CCCN(C)C[C@H]1Oc2ncc(-c3ccccc3OC)cc2C(=O)N([C@H](C)CO)C[C@H]1C,7.87%
9,C/C=C/c1ccccc1[C@@H]1[C@@H](C#N)N(C(=O)Cc2ccccn2)[C@H]1CO,-0.046%
10,CC/C(=N\NC(=O)c1ccccc1Cl)c1ccc(Br)s1,82.8% (active)
11,CN(C)Cc1cn(CC[C@H]2CC[C@@H](NS(=O)(=O)c3ccccc3)[C@H](CO)O2)nn1,-1.22%
12,CO[C@@H]1CN(C)C(=O)c2cc(NC(=O)Nc3cccc(Cl)c3)ccc2OC[C@@H](C)N(C)C[C@@H]1C,7.96%
13,CCS(=O)(=O)NCC[C@H]1CC[C@@H](NC(=O)Nc2cc(Cl)cc(Cl)c2)[C@@H](CO)O1,-5.94%
14,COCC(=O)N1CC(=O)N2[C@H](C1)[C@@H](c1ccc(C#Cc3cccc(OC)c3)cc1)[C@@H]2CO,-0.955%
15,CCC(=O)N(C)C[C@H]1Oc2ncc(-c3ccc(C#N)cc3)cc2C(=O)N([C@@H](C)CO)C[C@H]1C,-11.3%
16,COc1ccccc1N1CCC(N2CCN(CC(C)(C)C)C(CCO)C2)CC1 (centres undefined),10.6%
17,O=C(Nc1ccc2c(c1)[C@@H]1C[C@H](CC(=O)N3CCOCC3)O[C@@H](CO)[C@@H]1O2)C1CCOCC1,-6.68%
18,C[C@@H]1CN([C@@H](C)CO)C(=O)c2cc(NC(=O)CCCCCC(=O)Nc3ccccc3N)ccc2O[C@@H](C)CCCCO[C@@H]1CN(C)CC1CCCCC1,3.98%
19,CCCN(C)C[C@@H]1OCCCC[C@@H](C)Oc2ccc(NC(=O)Nc3ccc(C(F)(F)F)cc3)cc2C(=O)N([C@H](C)CO)C[C@H]1C,-1.97%
20,Cn1c2c(c(=O)n(C)c1=O)C(c1cccc(F)c1)C(C#N)=C(N)O2 (centres undefined),80.9% (active)
21,C[C@H](CO)N1C[C@H](C)[C@H](CN(C)C)Oc2ncc(/C=C/c3ccccc3)cc2C1=O,-8.6% and 4.49%
22,CO[C@@H]1CN(C)C(=O)c2cc(NC(=O)c3ccccc3F)ccc2OC[C@H](C)NC[C@@H]1C,-5.95%
23,C[C@@H](NC(=O)C[C@@H]1CC[C@@H]2[C@H](COC[C@@H](O)CN2C(=O)Nc2cccc(F)c2)O1)c1ccccc1,0.238%
24,COc1ccc(S(=O)(=O)N(C)C[C@@H]2Oc3ccc(NC(=O)Cc4cn(C)c5ccccc45)cc3C(=O)N([C@H](C)CO)C[C@H]2C)cc1,-8.14%
25,CO[C@H]1CN(C)C(=O)c2cc(NS(=O)(=O)c3ccccc3)ccc2OC[C@H](C)N(C(=O)NC(C)C)C[C@@H]1C,8.54%

row,Structure (SMILES),inhibition
1,COc1ccc(-c2ccc3c(c2)[C@@H]2[C@@H](CCN2C(=O)c2cccc(F)c2)[C@H](CO)N3)cc1,6.58%
2,NC(=O)N/N=C\c1cccs1,76.7% (active)
3,CCNC(=O)C[C@@H]1CC[C@@H]2[C@@H](COc3ccc(NC(=O)Nc4ccccc4F)cc3C(=O)N2C)O1,2.36%
4,CCOc1ccccc1CN1CCN(C2CCC2)CC1CCO (centres undefined),74.8% (active)
5,O=C(c1ccncc1)N1CC2(C1)[C@@H](c1ccccc1)[C@H](CO)N2C(=O)c1ccncc1,6.1%
6,CO[C@H]1CN(C)C(=O)c2ccc(NS(C)(=O)=O)cc2OC[C@@H](C)N(Cc2ccccc2)C[C@H]1C,4.39%
7,C[C@@H]1CN([C@H](C)CO)C(=O)c2cc(NC(=O)C3CCCCC3)ccc2O[C@@H](C)CCCCO[C@H]1CN(C)S(C)(=O)=O,6.77%
8,C/C(Cc1ccccc1)=N\NC(=O)CNC(=O)c1ccccc1Cl,5.72%
9,C/C(=C\c1ccccc1)C1NC(=O)c2c(sc3c2CCCC3)N1 (centres undefined),6.29%
10,C[C@H](CO)N1C[C@H](C)[C@@H](CN(C)Cc2ccc(C(F)(F)F)cc2)Oc2ccc(NC(=O)Cn3cnnn3)cc2CC1=O,6.38%
11,C[C@@H]1CN([C@@H](C)CO)C(=O)c2cc(NC(=O)Nc3ccc4c(c3)OCO4)ccc2O[C@@H](C)CCCCO[C@H]1CN(C)C(=O)Nc1ccc(C(F)(F)F)cc1,-7.26%
12,COCC(=O)N1CC2(CN(C(=O)c3cccnc3)C2)c2c([nH]c3cc(OC)ccc23)[C@H]1CO,3.03%
13,Cc1noc(C)c1NC(=O)Nc1ccc2c(c1)C(=O)N([C@H](C)CO)C[C@@H](C)[C@@H](CN(C)S(=O)(=O)c1ccc(Cl)cc1)OCCCC[C@H](C)O2,0.953%
14,O=C(C[C@H]1C[C@H]2c3cc(NC(=O)CC4CC4)ccc3O[C@H]2[C@H](CO)O1)NCc1cc(F)ccc1F,-0.32%
15,COc1ccc(S(=O)(=O)N(C)C[C@H]2OCCCC[C@@H](C)Oc3ccc(NS(=O)(=O)c4ccc(C)cc4)cc3C(=O)N([C@@H](C)CO)C[C@@H]2C)cc1,0.06%
16,C[C@@H]1CCCCO[C@H](CN(C)C(=O)c2ccccc2)[C@@H](C)CN([C@H](C)CO)C(=O)c2cc(NC(=O)c3ccccc3)ccc2O1,5.89%
17,COc1ccc(NC(=O)Nc2ccc3c(c2)C(=O)N([C@@H](C)CO)C[C@H](C)[C@@H](CN(C)S(=O)(=O)c2ccc(Cl)cc2)O3)cc1,-2.11%
18,Cc1ccc(S(=O)(=O)Nc2ccc3c(c2)C(=O)N([C@H](C)CO)C[C@@H](C)[C@H](CN(C)Cc2ccccc2)O3)cc1,-12.1%
19,COc1ccccc1CN1[C@@H]2CNC[C@H]1C2c1ccc(-c2cccc(C#N)c2)cc1 (some centres undefined),1.68% and -10%
20,CC1(C(=O)O)CCCN(C(=O)/C=C/c2ccccc2)C1 (centres undefined),7.82%
21,CCNC(=O)Nc1ccc2c(c1)C(=O)N(C)[C@@H]1CC[C@@H](CC(=O)NC3CCCCC3)O[C@H]1CO2,1.93%
22,CO[C@H]1CN(C)C(=O)c2ccc(NC(=O)c3nc4ccccc4s3)cc2OC[C@@H](C)N(Cc2cncnc2)C[C@H]1C,10.9%
23,CCCN1C[C@@H](C)[C@H](OC)CN(C)C(=O)c2cc(NC(=O)CC)ccc2OC[C@@H]1C,3.35%
24,COCC(=O)N1[C@H](CO)[C@@H](c2ccccc2)C12CN(Cc1cc(F)ccc1F)C2,3.15%
